Experimental data published in PubChem BioAssay (EPA / NIEHS).
The source made the active and inactive calls. Rule for the calls: active = hit-call score of the fitted dose curve at least 0.9, where 1 is the maximum; inactive = score below 0.9.

assay: CCTE_Harrill_HTTr_Viability_MCF7: CCTE's 6-hour Cell Viability Assessment for the High-Throughput Transcriptomics (HTTr) Platform, in MCF-7 cells cultured in DMEM + 10% fetal bovine serum, Harrill Lab (AID 2284010)
Excerpt: This is a cell-based assay that evaluates cell viability using high content imaging to evaluate membrane integrity using propidium iodide dye exclusion in a 384 well format.One of seven assay components measured from the CCTE_Harrill_HTTr_Viability assay. This was part of a full screening experiment. This is a cell-based assay that evaluates cell viability in MCF-7 cells cultured in DMEM + 10% fetal bovine serum. High content imaging is used to evaluate membrane integrity using propidium iodide dye exclusion. Measurements are taken at 6 hours after chemical dosing in 384-well format.The assay component endpoint CCTE_Harrill_HTTr_Viability_MCF7 was analyzed with bidirectional fitting relation to DMSO as the negative control and baseline of activity. Using a type of viability reporter, gain-of-signal activity can be used to evaluate membrane integrity using propidium iodide dye exclusion to understand changes in cytotoxicity. To generalize the intended target to other relatable targets, this assay endpoint is annotated to cell cycle, where the subfamily is cytotoxicity.
Chemicals were tested in MCF7 cells in an eight point dilution series with a six hour exposure duration.

Row | Structure (SMILES) | outcome | AC50
1 | CCCCc1nc2cccnc2n1Cc1ccc(-c2ccccc2-c2nnn[nH]2)cc1 | inactive | 
2 | Nc1nc(=S)c2[nH]cnc2[nH]1 | inactive | 
3 | Cc1cn([C@H]2C=C[C@@H](CO)O2)c(=O)[nH]c1=O | inactive | 
4 | O=C(N[C@@H](c1ccccc1)[C@@H]1CCCCN1)c1cccc(C(F)(F)F)c1Cl | inactive | 
5 | CCCCC(CC)COP(=O)(OCC(CC)CCCC)OCC(CC)CCCC (stereo not given) | inactive | 
6 | O=C1NC(=O)C(c2ccccc2)(c2ccccc2)N1 | inactive | 
7 | CC1(C)C(=O)NC(=O)N1CO | inactive | 
8 | COC(=O)CCCC(=O)OC | inactive | 
9 | CC(COCC(C)OC(=O)c1ccccc1)OC(=O)c1ccccc1 (stereo not given) | inactive | 
10 | CCOCCOCCO | inactive | 
11 | O=C(O)CC(O)(CC(=O)O)C(=O)O | inactive | 
12 | O=C(O)CN(CC(=O)O)CC(=O)O | inactive | 
13 | CN(C)CCCN1c2ccccc2Sc2ccc(Cl)cc21 |  | 77.1 µM (active)
14 | CC(=O)[C@@]1(O)CC[C@H]2[C@@H]3CCC4=CC(=O)CC[C@]4(C)[C@H]3CC[C@@]21C | inactive | 
15 | CCCCCCCC(=O)OC | inactive | 
16 | CC(C)NCC(O)c1ccc(O)c(O)c1 (stereo not given) | inactive | 
17 | CC(C)COC(=O)CCCCC(=O)OCC(C)C | inactive | 
18 | CN(C)C(=O)NC1(c2ccccc2)CCN(CC[C@@]2(c3ccc(F)c(F)c3)CN(C(=O)c3ccccc3)CCO2)CC1 | inactive | 
19 | CC(C)(C)c1ccccc1 | inactive | 
20 | CO[C@@H]1COCC[C@@H]1N[C@@H]1CC[C@@](C(=O)N2CCc3ncc(C(F)(F)F)cc3C2)(C(C)C)C1 | inactive | 

Row | Structure (SMILES) | outcome | AC50
21 | CC1=C(C)S(=O)(=O)CCS1(=O)=O | inactive | 
22 | O=C(NS(=O)(=O)/C=C/c1cccs1)c1ccc(F)cc1Br | inactive | 
23 | CCCCCCCCCC[N+](C)(C)[O-] | inactive | 
24 | O=[Si]=O | inactive | 
25 | Cc1cc(Cc2ccc(N)c(C)c2)ccc1N | inactive | 
26 | CS(=O)(=O)c1ccc([C@@H](C[C@H]2CCC(=O)C2)C(=O)Nc2cnccn2)cc1Cl | inactive | 
27 | C#CC(O)C(CC)CCCC (stereo not given) | inactive | 
28 | Cn1cnc2c1c(=O)[nH]c(=O)n2C | inactive | 
29 | Cc1occc(=O)c1O | inactive | 
30 | CN(C)C(=O)NC1(c2ccccc2)CCN(CCC[C@]2(c3ccc(Cl)c(Cl)c3)CCCN(C(=O)c3ccccc3)C2)CC1 | inactive | 
31 | COc1ccc(OC(F)(F)F)cc1CN[C@H]1CCCN[C@H]1c1ccccc1 | inactive | 
32 | CCCCCCC(C=O)=Cc1ccccc1 | inactive | 
33 | CCCC[C@H]1CN(CC2CCOCC2)C(=O)OC12CCN(C1(C)CCN(C(=O)c3c(C)ncnc3C)CC1)CC2 | inactive | 
34 | NC(=Nc1ccccc1)Nc1ccccc1 | inactive | 
35 | Oc1ccc(O)cc1 | inactive | 
36 | Cc1c(C)c2c(c(C)c1O)CCC(C)(COc1ccc(CC3SC(=O)NC3=O)cc1)O2 (stereo not given) | inactive | 
37 | Cc1ccc(C(C)(C)C)c(O)c1 | inactive | 
38 | Nc1nc(Cl)nc2c1ncn2[C@H]1C[C@H](O)[C@@H](CO)O1 | inactive | 
39 | O=C1O[C@H]([C@H](O)CO)C(O)=C1O | inactive | 
40 | C/C=C/c1ccc(OC)cc1 | inactive | 
